Screens as filed in PubChem BioAssay.
T cruzi growth-1: blocks T. cruzi growth in NIH3T3 culture | T. cruzi beta-gal in NIH3T3, GalScreen luminescence, 90 h | inhibition, % at 8.34 µM | 5.9% of 77,000 active;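 active = mean inhibition above about 93%, with at least 55% of replicates each passing it, limit read from the data, passing the limit was not always enough; inconclusive = only one of those two conditions holds; inactive = neither condition holds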
C diff HTS: C. difficile growth inhibition | growth activity, negative = inhibition, % at 16 µg/mL (by protocol) | Clostridium difficile clinical isolate growth, OD600, 24 h; stronger effect = lower value | 0.25% of 86,000 active;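 active = mean growth activity at or below -80% and every replicate also at or below -80%; inconclusive = mean at or below -80% but some replicate above -80%; inactive = mean growth activity above -80%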;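 note: 0% = DMSO wells and -100% = levofloxacin 16 µg/mL wells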
T cruzi growth-2: blocks T. cruzi growth in NIH3T3 host cells; shares compounds with T cruzi growth-1; T. cruzi beta-gal in NIH3T3, GalScreen luminescence, 90 h; inhibition, % at 8.35 µM; 72% of 5,600 active; AID 651739;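 active = mean replicate inhibition above about 95% and at least 55% of replicates individually reaching it, limit read from the data; inconclusive = only one of the two criteria is met; inactive = neither criterion is met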
T cruzi growth-3: Trypanosoma cruzi proliferation inhibition. shares compounds with T cruzi growth-1. T. cruzi beta-gal in NIH3T3, GalScreen luminescence, 90 h. AID 651740. 21% of 5,600 active. inhibition, % at 2.09 µM;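 active = mean inhibition above about 95%, with at least 55% of replicates also reaching it, limit read from the data; inconclusive = meets just one of the two conditions; inactive = meets neither condition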;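 note: plate controls were neutral control median for no effect and positive control median for full effect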
3T3 cytotox: NIH/3T3 (mouse) viability loss | shares compounds with T cruzi growth-1 | NIH/3T3 viability, CellTiter-Glo ATP luminescence, 90 h | cytotoxicity (signal decrease), % at 8.35 µM | 14% of 5,600 active | AID 651742;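 active = mean signal decrease across replicates above about 35% based on untreated-well scatter, with enough replicates individually passing, limit read from the data; inconclusive = no rule stated though some were filed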;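 note: 0% = median of neutral control wells and 100% = median of positive control wells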
NIH3T3 tox 2: NIH/3T3 (mouse) viability loss; shares compounds with T cruzi growth-1; NIH/3T3 viability, CellTiter-Glo ATP luminescence, 90 h; inhibition, % at 24.9 µM; 56% of 5,600 active;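 active = mean loss of cell viability signal at or above a set limit, and enough replicates individually reaching it; inconclusive = meets only the mean limit or only the replicate share; inactive = meets neither condition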;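 note: 0% = median of neutral control wells and 100% = median of positive control wells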
* marks the source's active call; other numbers are inactive results; ? = inconclusive; · = not tested or not shown. Many of the other results were omitted from the sample, so hits are more common in it than they were.

SMILES	T cruzi growth-1	C diff HTS	T cruzi growth-2	T cruzi growth-3	3T3 cytotox	NIH3T3 tox 2
C[C@@H]1CN([C@H](C)CO)C(=O)c2cc(NC(=O)Nc3ccc(F)cc3)ccc2O[C@@H](C)CCCCO[C@H]1CN(C)S(=O)(=O)c1ccc(F)cc1	96.9	-2.0	·	·	·	·
C[C@@H]1CN([C@H](C)CO)S(=O)(=O)c2ccc(-c3ccccc3)cc2O[C@@H]1CN(C)Cc1ccccc1	93.6	-11.6	·	·	·	·
O=C(Nc1cccc(F)c1)N1CCCCN2[C@H](CO)[C@H](c3ccc(-c4ccccc4F)cc3)[C@H]2C1	101.3*	-29.5	104.3*	111.7*	117.1*	104.4*
COCC(=O)N1CC[C@H]2[C@@H]1c1cc(-c3ccccc3)ccc1N(C)[C@H]2CO	70.8	2.1	·	·	·	·
CC(C)CC#Cc1ccc2c(c1)O[C@@H](CN(C)C(=O)Cc1ccccc1)[C@H](C)CN([C@H](C)CO)S2(=O)=O	129.2*	8.3	105.4*	99.5*	-12.3	106.8*
C[C@H](CO)N1C[C@H](C)[C@@H](CN(C)C(=O)Cc2ccncc2)Oc2cc(C#Cc3ccccc3F)ccc2S1(=O)=O	·	-5.3	·	·	·	·
CCc1cnc(N2[C@H](CO)[C@H](c3ccccc3)[C@@H]2C#N)s1	-7.6	-6.8	·	·	·	·
CCS(=O)(=O)N1CC(=O)N2[C@H](CO)[C@@H](c3ccc(C#CC4CCCC4)cc3)[C@H]2C1	·	-12.9	·	·	·	·
C[C@H](O)C#Cc1ccc2c(c1)O[C@@H](CN(C)Cc1ccncc1)[C@@H](C)CN([C@@H](C)CO)S2(=O)=O	66.2	-2.0	·	·	·	·
C[C@@H]1CN([C@H](C)CO)C(=O)c2cc(-c3cccc(F)c3)cnc2O[C@H]1CN(C)Cc1ccncc1	-1.7	-7.1	·	·	·	·
C[C@H]1CN([C@@H](C)CO)C(=O)c2cccc(NC(=O)Nc3cccc4ccccc34)c2O[C@@H]1CN(C)C(=O)Nc1ccc(F)cc1	15.3	1.8	·	·	·	·
O=C(c1ccc2c(c1)OCO2)N1CC[C@@H]2[C@H]1c1cc(C#Cc3ccccc3)ccc1N[C@@H]2CO	93.1*	1.1	106.6*	31.5	-25.6	16.5
O=C(Nc1ccc(F)cc1)N1C[C@@H]2[C@H](c3ccccc31)[C@H](CO)N2C(=O)c1ccccn1	12.6	-9.7	·	·	·	·
N#Cc1cccc(-c2ccc3c(c2)[C@H]2[C@H](CCN2S(=O)(=O)c2ccccc2F)[C@@H](CO)N3)c1	107.3*	-0.6	?	67.1	30.0	55.2*
O=C(NCCc1ccccc1)[C@H]1[C@H](CO)[C@H]2Cn3c(cccc3=O)[C@@H]1N2C(=O)C1CCCC1	78.9	3.6	·	·	·	·
N#C[C@H]1[C@@H](c2ccccc2C2=CCCCC2)[C@@H](CO)N1C(=O)c1ccccn1	·	-3.2	·	·	·	·
Cc1noc(C)c1NC(=O)Nc1ccc2c(c1)C(=O)N(C)[C@H]1CC[C@H](CC(=O)Nc3ccccc3F)O[C@@H]1CO2	4.6	3.4	·	·	·	·
C[C@@H]1CN([C@H](C)CO)S(=O)(=O)c2ccc(C#Cc3cccc(F)c3)cc2O[C@H]1CN(C)S(=O)(=O)c1cn(C)cn1	-11.5	-3.2	·	·	·	·
C[C@H]1CN([C@@H](C)CO)S(=O)(=O)c2ccc(/C=C/c3ccccc3)cc2O[C@H]1CN(C)Cc1cncnc1	102.5*	-2.1	95.1*	78.5	56.6*	46.2*
COc1cccc(S(=O)(=O)N2CCCCN3[C@@H](CO)[C@H](c4ccc(C#CC5CC5)cc4)[C@@H]3C2)c1	107.3*	11.7	108.7*	89.3	16.1	104.5*
C/C=C/c1ccc([C@H]2[C@@H](CO)N(S(=O)(=O)c3cccc(F)c3)[C@H]2C#N)cc1	111.0*	-5.8	91.2	93.4	-8.5	25.7
O=C(C[C@H]1CC[C@@H]2[C@H](COC[C@H](O)CN2Cc2ccc3c(c2)OCO3)O1)N1CCOCC1	26.4	·	·	·	·	·
COc1ccc(NC(=O)Nc2ccc3c(c2)C(=O)N([C@@H](C)CO)C[C@@H](C)[C@@H](CN(C)C)OCCCC[C@H](C)O3)cc1	27.3	-1.8	·	·	·	·
C[C@H](CO)N1C[C@H](C)[C@H](CN(C)CC2CC2)OCCCC[C@H](C)Oc2ccc(NC(=O)Nc3ccc(F)cc3)cc2C1=O	85.4	·	·	·	·	·
Cc1ccc(S(=O)(=O)Nc2ccc3c(c2)C(=O)N([C@H](C)CO)C[C@@H](C)[C@H](CN(C)Cc2ccc4c(c2)OCO4)OCCCC[C@@H](C)O3)cc1	101.7*	5.5	108.5*	89.5	29.3	81.5*
